The values below come from PubChem BioAssay (NCATS).

Inconclusive results are not listed. Values without a mark were called inactive. Calls of active or inactive are those of the source. Calls follow the shape of the dose curve; as a rule, active = well fitted curve in the direction sought with a large enough effect; inconclusive = small, poorly fitted or top-dose-only effect, or another doubt; inactive = no such curve, though single readings can be large; an effect the other way counts as inactive or inconclusive.

Assay [1] is described as follows: qHTS of pediatric cancer cell lines to identify multiple opportunities for drug repurposing: Primary screen for NB1643 cells (AID 1347099). Also: nearly all actives have a fitted effect of over 50% in size. Also: potency is read from the fitted curve at half-maximal effect. A digest of the protocol:
(§1)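 Plated cells (500-1,000 per well, growth media) were allowed to settle for 5 hours, treated with compound dilutions for 48 hours, then lysed with CellTiter-Glo for 15 min at room temperature before luminescence reading.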

Assay [2] in a line: qHTS of pediatric cancer cell lines to identify multiple opportunities for drug repurposing: Primary screen for BT-12 cells (AID 1347101). Also: nearly all actives have a fitted effect of over 25% in size. Also: potency is read from the fitted curve at half-maximal effect. A digest of the protocol:
(§2)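 Cells (500-1,000/well) rested 5 h, then received compounds for 48 h; metabolically active cells were measured by CellTiter-Glo luminescence. Final concentrations spanned up to 46 µM (MIPE, 11-point) or 0.59 nM-46 µM (NPC, 8-point) in primary screens, 11-point in follow-ups.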
Background: qHTS replaces the single test concentration by a dilution series.

The nature of assay [3]: qHTS of pediatric cancer cell lines to identify multiple opportunities for drug repurposing: Primary screen for Rh18 cells (AID 1347102). Also: nearly all actives have a fitted effect of over 65% in size. Also: potency is read from the fitted curve at half-maximal effect. A digest of the protocol:
(§3)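 Cells (500-1,000/well) in growth media were settled 5 h at 37 degrees C, then given compounds for 48 h. Viability was read as CellTiter-Glo luminescence. Primary runs used MIPE at 11 points (0.78 nM-46 µM) and NPC at 8 points (0.59 nM-46 µM); follow-ups used 11 points.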

Assay [4] is described as follows: qHTS of pediatric cancer cell lines to identify multiple opportunities for drug repurposing: Primary screen for OHS-50 cells (AID 1347103). Also: nearly all actives have a fitted effect of over 40% in size. Also: potency is read from the fitted curve at half-maximal effect. The procedure, abridged:
as §2

Assay [5] can be described thus: qHTS of pediatric cancer cell lines to identify multiple opportunities for drug repurposing: Primary screen for RD cells (AID 1347104). Also: nearly all actives have a fitted effect of over 55% in size. Also: potency is read from the fitted curve at half-maximal effect. The procedure, abridged:
as §1

A short description of assay [6]: qHTS of pediatric cancer cell lines to identify multiple opportunities for drug repurposing: Primary screen for MG 63 (6-TG R) cells (AID 1347105). Also: nearly all actives have a fitted effect of over 50% in size. Also: potency is read from the fitted curve at half-maximal effect. The procedure, abridged:
as §1

A short description of assay [7]: qHTS of pediatric cancer cell lines to identify multiple opportunities for drug repurposing: Primary screen for control Hh wild type fibroblast cells (AID 1347106).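 Also: series mostly up to about 46 µM; a drop in luminescence marks cytotoxicity and a rise apparent proliferation; nearly all actives have a fitted effect of over 55% in size.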 The procedure, abridged:
as §3

Assay [8] can be described thus: qHTS of pediatric cancer cell lines to identify multiple opportunities for drug repurposing: Primary screen for Rh30 cells (AID 1347107). Also: nearly all actives have a fitted effect of over 75% in size. Also: potency is read from the fitted curve at half-maximal effect. A digest of the protocol:
as §3

Assay [9] can be described thus: qHTS of pediatric cancer cell lines to identify multiple opportunities for drug repurposing: Primary screen for Rh41 cells (AID 1347108). Also: nearly all actives have a fitted effect of over 70% in size. Also: potency is read from the fitted curve at half-maximal effect. A digest of the protocol:
as §1

The nature of assay [10]: qHTS of pediatric cancer cell lines to identify multiple opportunities for drug repurposing: Primary screen for LAN-5 cells (AID 1347100). Also: potency is read from the fitted curve at half-maximal effect. A digest of the protocol: as §3

`CNC1CCC(N(Cc2cccc(-c3ccncc3)c2)C(=O)c2sc3ccccc3c2Cl)CC1` (centres undefined): the Potency in assay [1] was 20.9 µM (active); in [2] it was 30.6 µM (active); in assay [3], 23.5 µM (active); in [4], 19.3 µM (active); in assay [5], 18.7 µM (active); in assay [6] it was 29.6 µM (active). In addition, in assay [7], the Potency entry is “inactive”.

As for `O=C(NC[C@H](O)CO)c1ccncc1Nc1ccc(I)cc1F`, the Potency entry in assay [1], in assay [4], in [6], in assay [7] and in assay [8] was “inactive” throughout. Moreover, the Potency in assay [3] was 10.5 µM (active).

Turning to `O=C(O)c1ccc(O)c2ncc(N3CCOCC3)cc12`, the figures for the Potency in assay [1], in assay [4] and in [9] were 23.5 µM (active), 24.3 µM (active) and 18.7 µM (active), respectively. For the same compound, in assay [3], the Potency result is “inactive”.

Turning to `CCC(=O)OCC(=O)[C@@]1(OC(=O)CC)[C@@H](C)C[C@@H]2[C@H]3CCC4=CC(=O)C=C[C@]4(C)[C@@]3(F)[C@@H](O)C[C@@]21C`, the Potency in assay [1] is 2.35 µM (active); in assay [2] it was 6.11 µM (active); in assay [4], 10.9 µM (active); in assay [5], 6.62 µM (active); in [9], 0.148 µM (active). Also, the Potency entry in [3] and in [8] was “inactive” each time.

For the compound `O=c1[nH]nc(OCCCc2ccc(Cl)cc2)c(NCc2cccnc2)c1Br`, the Potency was 23.5 µM (active) in assay [1]; 23.5 µM (active) in assay [3]; 19.3 µM (active) in assay [4]; 14.8 µM (active) in assay [5]; 18.7 µM (active) in assay [6]; 23.5 µM (active) in assay [8]. The Potency in assay [9] is 18.7 µM (active).

For `O=C(CO)N1CCC(c2[nH]nc(-c3ccc(Cl)cc3)c2-c2ccncn2)CC1`, the Potency result in assay [1], in [2], in [4], in assay [6] and in [7] was “inactive” throughout.

Turning to `CCN1C[C@H](C)n2c(c(O)c3c(=O)n(Cc4ccc(F)c(Cl)c4)nc(C(=O)NC)c32)C1=O`, the Potency entry in assay [10], in [2], in assay [3], in assay [4], in assay [5] and in assay [6] was “inactive” throughout. Besides, the Potency result in [7], in assay [8] and in assay [9] was “inactive” throughout.

Regarding `CCCC1OC2C[C@@H]3[C@H]4CCC5=CC(=O)C=C[C@]5(C)[C@H]4C(O)C[C@]3(C)[C@]2(C(=O)CO)O1` (some centres undefined), the Potency in assay [1] is 20.9 µM (active). Also, the Potency entry in [6] and in [7] was “inactive” throughout.

For the compound `O=C(Nc1cccc2c(=O)cc(-c3nn[nH]n3)oc12)c1ccc(OCCCCc2ccccc2)cc1`, the Potency entry in assay [1], in assay [6], in assay [7], in assay [8] and in assay [9] was “inactive” in each case. Further, the Potency was 24.3 µM (active) in assay [4] and 37.2 µM (active) in assay [5].

`CCOC(=O)N1c2ccc(C(F)(F)F)cc2[C@@H](N(Cc2cc(C(F)(F)F)cc(C(F)(F)F)c2)C(=O)OC)C[C@H]1CC`: the Potency result in assay [1], in [5], in assay [6] and in assay [7] was “inactive” in each case. The Potency in assay [4] was 15.3 µM (active).

As to `O=C(CC12CC3CC(CC(C3)C1)C2)Nc1cccc2nc(NCCNCCO)ccc12`, the Potency is 13.2 µM (active) in assay [1] and 14.8 µM (active) in assay [6]. Moreover, the Potency entry in assay [3] and in assay [9] was “inactive” in each case.

On to `c1ccc(CNc2nc(N3CCOc4ccccc43)nc3c2CCCC3)cc1`, for which the Potency in [1] was 23.5 µM (active). The Potency entry in [5], in assay [6] and in assay [8] was “inactive” each time.

In the case of `CN1C(=O)C(Cc2c[nH]c3ccccc23)NC1=S` (centres undefined), the Potency result in assay [10], in [2], in assay [3], in assay [4], in [5] and in assay [6] was “inactive” each time. In assay [7], the Potency result is “inactive”.

In the case of `CC1(C)C(N(O)C(=O)Nc2ccc(Cl)cc2)N(c2ccc(Cl)cc2)C(=O)N1CC(=O)NN=CC=Cc1ccc([N+](=O)[O-])o1` (centres undefined), the figures for the Potency in [1], in [5] and in assay [9] were 20.9 µM (active), 29.6 µM (active) and 14.8 µM (active), respectively.

Consider `COc1cc2c(cc1Cc1cccc(Cl)c1F)c(=O)c(C(=O)O)cn2[C@H](CO)C(C)C`, for which, in assay [1], the Potency was 23.5 µM (active). Also, in assay [7], the Potency entry was “inactive”.

Regarding `C[C@@H](NC(=O)c1ncnc(N)c1Cl)c1ncc(C(=O)Nc2cc(C(F)(F)F)c(Cl)cn2)s1`, the Potency in assay [1] was 14.8 µM (active). Also, the Potency result in [3] and in [6] was “inactive” in each case.

Consider `CC(C)CNc1ccnc(NCc2csc(-c3ccccc3)n2)n1`, for which the Potency was 14.8 µM (active) in [10]; 6.85 µM (active) in assay [2]; 23.5 µM (active) in [3]; 6.11 µM (active) in assay [4]; 29.6 µM (active) in [5]. Further, the Potency entry in assay [7] and in [8] was “inactive” in each case.

Consider `CC(C)N(CCCNC(=O)Nc1ccc(C(C)(C)C)cc1)C[C@H]1O[C@@H](n2cc(Br)c3c(N)ncnc32)[C@H](O)[C@H]1O`, for which the Potency in assay [10] was 23.5 µM (active); in assay [2], 24.3 µM (active); in assay [3], 20.9 µM (active); in assay [4], 24.3 µM (active); in [5] it was 29.6 µM (active); in assay [9] it was 18.7 µM (active).

For the compound `N#CC1(c2cccc(C(=O)Nc3cc(Oc4ccc5nc(NC(=O)C6CC6)sc5n4)ccc3F)c2Cl)CC1`, the Potency entry in [1] and in assay [7] was “inactive” throughout. The Potency in assay [4] was 19.3 µM (active).

With `COc1ccc2nc3cc(Cl)ccc3c(Nc3cc(CN4CCCC4)c(O)c(CN4CCCC4)c3)c2n1`, the Potency result in assay [1], in assay [3], in assay [6], in assay [7], in [8] and in assay [9] was “inactive” in each case.

In the case of `CCN(CC)CCCCNc1nc2cc(Cl)c(Cl)cc2nc1-c1ccc(-c2cccs2)s1`, the Potency in assay [10] is 26.4 µM (active); in assay [2], 34.3 µM (active); in assay [3] it was 18.7 µM (active); in [4], 19.3 µM (active); in [5] it was 18.7 µM (active); in assay [6], 18.7 µM (active). Besides, the Potency in assay [9] was 23.5 µM (active). For the same compound, the Potency result in assay [7] is “inactive”.

For the compound `C[C@@H](O[C@H]1OCCN(Cc2n[nH]c(=O)[nH]2)[C@@H]1c1ccc(F)cc1)c1cc(C(F)(F)F)cc(C(F)(F)F)c1`, the Potency in assay [1] and in assay [6] was 23.5 µM (active) each time. Besides, the Potency entry in assay [7] was “inactive”.

In the case of `CC(=O)OCC(=O)[C@@]1(O)CC[C@H]2[C@@H]3CCC4=CC(=O)C=C[C@]4(C)[C@@H]3[C@@H](O)C[C@@]21C`, the Potency entry in assay [1], in assay [3], in [6], in assay [7] and in assay [8] was “inactive” throughout.

As for `COc1cc([C@@H]2c3cc4c(cc3[C@@H](O[C@@H]3O[C@@H]5CO[C@@H](C)O[C@@H]5[C@H](O)[C@@H]3O)[C@H]3COC(=O)[C@H]23)OCO4)cc(OC)c1O`, the Potency in assay [1] is 0.662 µM (active); in [4], 2.73 µM (active). The Potency result in assay [7] and in [8] was “inactive” each time.

In the case of `CCC[C@@H](NC(=O)[C@@H]1[C@H]2CCC[C@@H]2CN1C(=O)[C@@H](NC(=O)[C@@H](NC(=O)c1cnccn1)C1CCCCC1)C(C)(C)C)C(=O)C(=O)NC1CC1`, the Potency entry in [1], in [6], in assay [7] and in assay [8] was “inactive” each time.
